The results in this text go back to paper PMC5540273 (PLoS ONE, 2017).

Holding throughout (settings): concentration: 1 μM, replicates: in singlicate; n = 1
The test system of assay [1] is FGFR1.
The subject of assay [2] is FGFR2.
The test system of assay [3] is FGFR3.
The subject of assay [4] is FGFR4.
For assay [5], the system named is FGR.
Assay [6] has as its system FLT1.
Assay [7] concerns FLT3-autoinhibited.
For assay [8], the system named is FLT3.
Assay [9] relates to FLT4.
Assay [10] deals with FRK.
The test system of assay [11] is FYN.
Assay [12] deals with GAK.
Assay [13] concerns T1, GCN2(Kin.Dom.2,S808G).
T1 construct: gene EIF2AK4

The test system of assay [14] is GRK1.
The subject of assay [15] is T2, GRK2.
T2 construct: gene ADRBK1

In assay [16] the test system is T3, GRK3.
T3 construct: gene ADRBK2

Assay [17] has as its system GRK4.
For assay [18], the system named is GRK7.
For assay [19], the system named is GSK3A.
Assay [20] has as its system GSK3B.
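Further: KINOMEscan kinase panel screen.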

In the case of `N#Cc1cnc2cc(-c3cnc(CNCCN4CCOCC4)s3)ccc2c1Nc1ccc(Oc2ccccc2)cc1` [GW664114], the “%Inh” value is listed as 0% in assay [1]; 0% in assay [2]; 2% in [3]; 0% in [4]; 96.7% in assay [5]; 53% in assay [6]. Besides, the “%Inh” value in assay [7] worked out at 7%; in [8] it was 70%; in assay [9] it was 22%; in assay [10] it was 17%; in assay [11], 93.2%; in assay [12], 43%. For the same molecule, the “%Inh” value is reported as 100% in assay [13]; 0% in assay [14]; 0% in assay [15]; 27% in assay [16]; 0% in [17]; 0% in assay [18]. The figures for the “%Inh” value in [19] and in assay [20] were 6% and 10%, respectively.

As for `Nc1ncc(-c2ccc3nccc(-c4ccncc4)c3c2)cc1S(=O)(=O)N1CCCCC1` [GSK1693850], the “%Inh” value in [1] was 0%; in [2], 84%; in assay [3] it was 16%; in assay [4], 0%; in assay [5], 23%; in assay [6], 7%. For the same molecule, the “%Inh” value in [7] is on record as 0%; in assay [8], 2%; in assay [9], 0%; in [10], 1%; in assay [11], 0%; in [12] it was 11%. For the same molecule, the “%Inh” value in assay [13] is listed as 4%; in assay [14], 21%; in [15], 0%; in assay [16] it was 0%; in assay [17], 8%; in [18], 11%. In addition, the “%Inh” value amounted to 22% in assay [19] and 13% in assay [20].

For `O=C(O)C(F)(F)F.O=c1[nH]ccc2nc(N[C@@H]3CCNC3)nc(Nc3cc(Cl)cc(Cl)c3)c12` [GSK2188764], the “%Inh” value came to 0% in [1]; 0% in assay [2]; 25% in assay [3]; 27% in [4]; 44% in assay [5]; 0% in [6]. The “%Inh” value in assay [7] amounted to 67%; in assay [8] it was 23%; in [9], 9%; in assay [10], 4%; in [11], 52%; in assay [12], 74%. The “%Inh” value in [13] amounted to 69%; in assay [14], 92%; in assay [15], 47%; in [16] it was 32%; in assay [17], 86%; in assay [18], 70%. Besides, the “%Inh” value in assay [19] is recorded as 49%; in assay [20] it was 19%.

`Cn1cc(-c2ccc3c(c2)CCN3C(=O)Cc2cc(F)cc(F)c2F)c2c(N)ncnc21` [GSK2634140]: the “%Inh” value in assay [1] is listed as 0%; in [2], 0%; in [3], 0%; in [4] it was 0%; in [5], 48%; in assay [6], 59%. Besides, the “%Inh” value came out at 0% in assay [7]; 31% in [8]; 14% in [9]; 10% in assay [10]; 0% in [11]; 17% in assay [12]. The “%Inh” value in [13] turned out to be 40%; in assay [14], 11%; in assay [15], 0%; in assay [16] it was 0%; in assay [17] it was 0%; in assay [18] it was 0%. Further, the entries for the “%Inh” value in [19] and in [20] were 0% and 1%, respectively.

In the case of `CN(C)c1ncnc2nc[nH]c12` [SKF-31736], the “%Inh” value in assay [1], in assay [2], in [3], in assay [4], in [5] and in assay [6] was 0% each time. Also, the “%Inh” value in assay [7], in assay [8], in assay [9], in [10], in assay [11] and in assay [12] was 0% each time. Moreover, the “%Inh” value in assay [13] was determined as 0%; in [14], 43%; in assay [15] it was 0%; in [16] it was 0%; in assay [17], 38%; in [18] it was 0%. The “%Inh” value was determined as 1% in assay [19] and 28% in assay [20].

With `O=C(O)C(F)(F)F.O=c1[nH]ccc2nc(N[C@@H]3CCNC3)nc(Nc3ccc4c(c3)S(=O)(=O)CC4)c12` [GSK2181306], the “%Inh” value is 4% in assay [1]; 33% in assay [2]; 21% in assay [3]; 0% in assay [4]; 45% in assay [5]; 32% in assay [6]. Also, the “%Inh” value in assay [7] came out at 79%; in [8], 61%; in [9], 42%; in [10] it was 26%; in assay [11] it was 43%; in assay [12] it was 76%. For the same molecule, the “%Inh” value in [13] is 97.3%; in assay [14], 95.2%; in assay [15], 49%; in [16] it was 60%; in assay [17] it was 88%; in [18] it was 65%. Further, the “%Inh” value in [19] stood at 97.8%; in assay [20], 92.1%.

Turning to `CN(c1ccc(NC(=O)N2CCN(CCCN3CCOCC3)CC2)cc1)c1ccnc(Nc2ccc(CS(C)(=O)=O)cc2)n1.Cl` [GW830899], the “%Inh” value is 0% in assay [1]; 9% in [2]; 8% in assay [3]; 5% in assay [4]; 35% in [5]; 73% in assay [6]. For the same molecule, the “%Inh” value was determined as 75% in [7]; 92.7% in assay [8]; 38% in [9]; 32% in assay [10]; 18% in [11]; 59% in [12]. The “%Inh” value was determined as 0% in assay [13]; 0% in assay [14]; 0% in assay [15]; 0% in assay [16]; 43% in [17]; 0% in assay [18]. The “%Inh” value in assay [19] and in assay [20] was 0% throughout.

As for `Cc1ccc(NC(=O)c2cccc(N3CCCCC3)c2)cc1-c1ccc(C(=O)NCC2CC2)cc1` [GSK1917008], the “%Inh” value in assay [1] is given as 21%; in assay [2], 20%; in assay [3] it was 21%; in [4], 18%; in assay [5], 24%; in [6] it was 34%. For the same molecule, the “%Inh” value is listed as 20% in assay [7]; 0% in assay [8]; 13% in assay [9]; 49% in assay [10]; 15% in [11]; 11% in [12]. For the same molecule, the “%Inh” value in assay [13] is listed as 15%; in assay [14], 3%; in assay [15], 6%; in assay [16], 27%; in [17], 10%; in assay [18], 0%. Further, the “%Inh” value in assay [19] is listed as 27%; in assay [20], 10%.

Regarding `Cc1cccc(Nc2nc(N[C@H]3CCCC[C@H]3N)ncc2C(N)=O)c1.Cl` [GSK986310], the “%Inh” value was determined as 24% in assay [1]; 4% in assay [2]; 3% in [3]; 15% in [4]; 56% in [5]; 43% in assay [6]. The “%Inh” value in [7] stood at 1%; in assay [8] it was 23%; in assay [9] it was 24%; in [10] it was 19%; in assay [11], 52%; in assay [12], 55%. Moreover, the “%Inh” value in assay [13] turned out to be 72%; in assay [14], 0%; in [15], 0%; in assay [16], 17%; in assay [17], 6%; in [18], 1%. Moreover, the “%Inh” value in assay [19] came out at 24%; in assay [20] it was 19%.

For `COC(=O)Nc1nc2cc(Oc3ccc(NC(=O)Nc4cccc(SC)c4)cc3)ccc2[nH]1.Cl` [GW697999], the “%Inh” value was found to be 11% in assay [1]; 5% in assay [2]; 0% in assay [3]; 0% in assay [4]; 47% in [5]; 98.9% in assay [6]. The “%Inh” value is reported as 22% in assay [7]; 99.3% in assay [8]; 86% in [9]; 48% in assay [10]; 19% in assay [11]; 21% in assay [12]. The “%Inh” value in [13] is given as 9%; in assay [14], 0%; in assay [15] it was 0%; in assay [16], 57%; in assay [17], 0%; in [18] it was 0%. Moreover, the “%Inh” value in assay [19] and in [20] was 0% in each case.
